Screening results (PubChem)
Mtb bLac sens = beta-lactam sensitization of Mtb H37Rv, H37Rv; M. tuberculosis H37Rv growth with meropenem, percent inhibition; inhibition, % at 25 µM; hit rate 0.27% among 330,000; AID 434955, 2010; call rule not given here;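 note: growth measured after seven days incubation then overnight dye step; 0% = bacteria only wells and 100% = bacteria with antibiotic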
CCHF vOTU inh = CCHFV vOTU protease inhibitors, primary screen, biochemical, Pep-AMC substrate, fluorescence. Crimean-Congo hemorrhagic fever virus L polyprotein viral ovarian tumor (vOTU) protease …. inhibition, % at 11.5 µM. hit rate 0.55% among 370,000. AID 651958, 2012; note: 0% = vehicle wells with enzyme and 100% = no enzyme wells
RecA splice inh = Mtb RecA intein splicing inhibitors, primary screen, biochemical, fluorescence, HTS. inhibition, % (test concentration not listed). hit rate 0.75% among 290,000. cell-free RecA intein splicing; in the data active = inhibition above about 30%;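 note: 0% = vehicle wells and 100% = reference inhibitor control wells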
Target sequence (P9WHJ3 whole entry, looked up, canonical isoform): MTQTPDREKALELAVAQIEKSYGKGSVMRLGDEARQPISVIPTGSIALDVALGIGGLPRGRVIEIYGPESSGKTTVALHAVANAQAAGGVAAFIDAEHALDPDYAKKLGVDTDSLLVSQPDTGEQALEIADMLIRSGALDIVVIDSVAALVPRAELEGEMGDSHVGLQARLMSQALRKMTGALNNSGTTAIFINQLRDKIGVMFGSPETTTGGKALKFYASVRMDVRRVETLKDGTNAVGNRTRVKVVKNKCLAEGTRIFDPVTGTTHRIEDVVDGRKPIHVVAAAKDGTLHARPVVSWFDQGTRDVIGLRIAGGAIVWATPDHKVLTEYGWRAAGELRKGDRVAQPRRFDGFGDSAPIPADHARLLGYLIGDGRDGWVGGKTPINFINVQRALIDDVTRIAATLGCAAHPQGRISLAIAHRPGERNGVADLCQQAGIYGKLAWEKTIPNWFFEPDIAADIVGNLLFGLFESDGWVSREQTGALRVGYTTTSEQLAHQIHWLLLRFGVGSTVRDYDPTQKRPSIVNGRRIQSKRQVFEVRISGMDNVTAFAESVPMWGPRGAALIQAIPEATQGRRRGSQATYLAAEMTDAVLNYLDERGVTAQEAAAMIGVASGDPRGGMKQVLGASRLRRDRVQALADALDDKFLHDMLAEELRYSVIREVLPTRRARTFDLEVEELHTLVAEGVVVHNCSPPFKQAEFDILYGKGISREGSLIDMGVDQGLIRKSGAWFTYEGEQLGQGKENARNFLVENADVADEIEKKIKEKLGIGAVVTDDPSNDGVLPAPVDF
Mtb FBA inh = Mtb FBA enzyme inhibitors, primary screen, biochemical, fluorescence, strain H37Rv; purified M. tuberculosis FBA, fluorescence read-out; inhibition, % at 1 µM; hit rate 2.3% among 360,000; AID 588726, 2011; in the data active = inhibition above about 27%;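 note: 0% = vehicle and 100% = reference inhibitor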
GDH-TPI counter-1 = GDH-TPI coupling enzyme inhibitors, primary screen, artefact control for M. tuberculosis FBA inhibitor project, biochemical, absorbance, full deck; AID 588335, 2011; inhibition, % at 4.8 µM; hit rate 1.2% among 360,000; GDH-TPI coupled enzyme counterscreen, NADH absorbance;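 note: 0% = DMSO wells and 100% = wells lacking the enzyme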
Mtb FBA inh conf = M. tuberculosis aldolase blockers, biochemical, fluorescence, strain H37Rv, confirmation; hit rate 78% among 5,600; AID 651616, 2012; purified M. tuberculosis FBA, fluorescence read-out; inhibition, % at 1 µM; shares compounds with Mtb FBA inh; in the data active = inhibition above about 27%;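 note: 0% = vehicle wells and 100% = reference inhibitor wells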
GDH-TPI counter-2 = GDH-TPI coupling enzyme inhibitors, artefact control for M. tuberculosis FBA inhibitor project, biochemical, fluorescence, high throughput | shares compounds with Mtb FBA inh | AID 652141, 2013 | inhibition, % at 1 µM | GDH-TPI coupled enzyme counterscreen | hit rate 81% among 5,600; in the data active = inhibition above about 10%
GDH-TPI dose = GDH-TPI coupling enzyme inhibitors, dose response, artefact control for M. tuberculosis FBA inhibitor project, biochemical, fluorescence, IC50; shares compounds with Mtb FBA inh; GDH-TPI coupled enzyme assay, artifact counterscreen; IC50, µM; hit rate 79% among 170; call rule not given here
Active calls of the source: *. Only some compounds are listed: those with a hit (about 4.2% of all), similar ones and a draw of the others. Cut-off read from the data, not from the text of the source, unless noted: active = inhibition above about 30%; inactive = the rest.

O=C(NC1CCS(=O)(=O)C1)c1cc2c(=O)n3ccccc3nc2n1Cc1ccccc1 (stereo not given) was read as CCHF vOTU inh -129, Mtb FBA inh 102*, GDH-TPI counter-1 22, Mtb FBA inh conf active and GDH-TPI counter-2 196*.
Screening COc1cccc(-c2c(-c3cc(OC)cc(OC)c3)n(C)c3ccc(-c4ccc5[nH]ccc5c4)cc23)c1 returned Mtb bLac sens -8, CCHF vOTU inh 3, Mtb FBA inh 42*, GDH-TPI counter-1 24, Mtb FBA inh conf active and GDH-TPI counter-2 active.
For CCc1nnn2c1Cn1c3ccccc3c(=O)n1[C@@H](C(C)C)C2 the results were CCHF vOTU inh -9.
CN1C(=O)c2ccccc2NC(=O)[C@]12O[C@@H]2c1cccc(O)c1 was read as Mtb bLac sens -10, CCHF vOTU inh -2, RecA splice inh -2, Mtb FBA inh 0 and GDH-TPI counter-1 -2.
For C=CCN1C(=O)[C@@H](CC(=O)NCCCOCCCC)[C@]2(C(=O)OC)CCCCC=C12 the results were CCHF vOTU inh -5.
O=C(/C=C/c1ccccc1)c1ccccc1 was read as Mtb bLac sens 75, CCHF vOTU inh 11, RecA splice inh -1, Mtb FBA inh 1 and GDH-TPI counter-1 15.
`CC1=C(C#N)C(c2cccnc2)C2=C(CC(C)(C)CC2=O)N1` (stereo not given) gave Mtb bLac sens 11, CCHF vOTU inh -54, RecA splice inh -48, Mtb FBA inh 15 and GDH-TPI counter-1 -2.
CCOc1c2ccc(C(=O)NCC34CC5CC(CC(C5)C3)C4)cc2nn1CC was read as Mtb bLac sens -5, CCHF vOTU inh -18, RecA splice inh 5, Mtb FBA inh 39*, GDH-TPI counter-1 8, Mtb FBA inh conf 1 and GDH-TPI counter-2 6.
For COc1cc(OC)cc(C(=O)N[C@H](C(=O)OCc2cc(=O)oc3cc(C)ccc23)C(C)C)c1 the results were Mtb bLac sens 0, CCHF vOTU inh -9, RecA splice inh -1, Mtb FBA inh 0 and GDH-TPI counter-1 7.
`CC(C)n1c(=O)c2ccccc2n1Cc1cn(C2CCCC2)nn1` gave CCHF vOTU inh -3, Mtb FBA inh 101*, Mtb FBA inh conf 90* and GDH-TPI counter-2 60*.
`CCCCOCCCNC(=O)C[C@H]1C[C@@]2(C(=O)OC)C(=C[C@H](COCc3ccccc3)O[C@@H]2C)N(Cc2ccc3c(c2)OCO3)C1=O` gave CCHF vOTU inh 14.
For CCCCc1nnn2c1C1c3cc(-c4cccnc4)ccc3CCN1C(=O)C2 (stereo not given) the results were CCHF vOTU inh 21.
`CN(C)C(=O)c1ccc(N=Nc2c(O)c3ccccc3[nH]c2=O)cc1` gave CCHF vOTU inh 6, Mtb FBA inh -15 and GDH-TPI counter-1 15.
Screening COc1ccc(S(=O)(=O)Nc2ccccc2C(=O)Nc2nc(-c3ccc(F)cc3)cs2)cc1OC returned Mtb bLac sens -2, CCHF vOTU inh 2, RecA splice inh 6, Mtb FBA inh 33*, GDH-TPI counter-1 11, Mtb FBA inh conf 92* and GDH-TPI counter-2 68*.
`CCOC(=O)Cc1c(C)nc2c(-c3cccc(Br)c3)c[nH]n2c1=O` gave Mtb bLac sens 98, CCHF vOTU inh -14, RecA splice inh 0, Mtb FBA inh 41*, GDH-TPI counter-1 6, Mtb FBA inh conf 21 and GDH-TPI counter-2 21*.
Screening O=C(NN=Cc1cc(Br)c(O)c(Br)c1)c1ccccc1NS(=O)(=O)c1cccs1 returned Mtb bLac sens 7, CCHF vOTU inh 4, Mtb FBA inh 79*, GDH-TPI counter-1 48*, Mtb FBA inh conf 165* and GDH-TPI counter-2 135*.
CCOC(=O)C1=C(C)NC2=C(C(=O)CCC2)C1c1cccnc1 (stereo not given) was read as Mtb bLac sens inconclusive, CCHF vOTU inh -57, RecA splice inh -51, Mtb FBA inh 36*, GDH-TPI counter-1 13, Mtb FBA inh conf 9 and GDH-TPI counter-2 4.
`CC1(C)Cc2c(C#N)c(N3CCOCC3)nc(Cc3ccccc3)c2CO1` gave Mtb bLac sens 55, CCHF vOTU inh -7, Mtb FBA inh 35*, GDH-TPI counter-1 5, Mtb FBA inh conf 65* and GDH-TPI counter-2 52*.
Screening CCOC(=O)c1sc2nc(CC(=O)OC)nc(NCc3ccc(F)cc3)c2c1C returned Mtb bLac sens -1, CCHF vOTU inh -12, RecA splice inh 2, Mtb FBA inh 32*, GDH-TPI counter-1 17, Mtb FBA inh conf active and GDH-TPI counter-2 148*.
Screening COc1ccc2cc(-c3ccon3)ccc2c1 returned Mtb bLac sens 0, CCHF vOTU inh -17, RecA splice inh 3, Mtb FBA inh 34*, GDH-TPI counter-1 6, Mtb FBA inh conf 105* and GDH-TPI counter-2 99*.
Nc1ccc2c(c1)nnn2-c1ccccc1 was read as Mtb bLac sens 97, CCHF vOTU inh -31, RecA splice inh -2, Mtb FBA inh 31*, GDH-TPI counter-1 -7, Mtb FBA inh conf 190* and GDH-TPI counter-2 152*.
`O=C(O)c1ccccc1C(=O)NCc1ccc(F)cc1` gave Mtb bLac sens -9, CCHF vOTU inh -3, RecA splice inh -2, Mtb FBA inh 1 and GDH-TPI counter-1 4.
For CN(C)[C@@H]1CCN(c2ccc3c(c2)O[C@H]2CCN(C2)S3(=O)=O)C1 the results were CCHF vOTU inh 3.
Screening Cc1ccc(C)c(NC(=O)c2cc(-c3ccc(Cl)cc3)nc3ccccc23)c1 returned CCHF vOTU inh -3.
For CN(C)c1ccc(NC(=O)NC2CCCCN(Cc3cccc(Cl)c3)C2=O)cc1 (stereo not given) the results were CCHF vOTU inh 3.
`O=C(C(O)c1ccc(Br)cc1)N1CCC(Nc2ccc3[nH]ncc3c2)CC1` (stereo not given) gave CCHF vOTU inh -22, Mtb FBA inh 42*, GDH-TPI counter-1 5, Mtb FBA inh conf active and GDH-TPI counter-2 active.
